Results: ChEMBL document CHEMBL1961873, “Compounds: GSK PKIS; Assays: Nanosyn kinase panel” (2012)

Columns and labels:
[1] = biological target: Serine/threonine-protein kinase MARK2 (Homo sapiens) (UniProt Q7KZI7); conditions: at 1 µM
[2] = biological target: PAS domain-containing serine/threonine-protein kinase (Homo sapiens) (UniProt Q96RG2); conditions: at 0.1 µM
[3] = biological target: PAS domain-containing serine/threonine-protein kinase (Homo sapiens) (UniProt Q96RG2); conditions: at 1 µM
[4] = biological target: Phosphorylase b kinase gamma catalytic chain, skeletal muscle/heart isoform (Homo sapiens) (UniProt Q16816); conditions: at 0.1 µM
Sequence of Phosphorylase b kinase gamma catalytic chain, skeletal muscle/heart isoform (Homo sapiens) (Q16816 whole entry, looked up, canonical isoform): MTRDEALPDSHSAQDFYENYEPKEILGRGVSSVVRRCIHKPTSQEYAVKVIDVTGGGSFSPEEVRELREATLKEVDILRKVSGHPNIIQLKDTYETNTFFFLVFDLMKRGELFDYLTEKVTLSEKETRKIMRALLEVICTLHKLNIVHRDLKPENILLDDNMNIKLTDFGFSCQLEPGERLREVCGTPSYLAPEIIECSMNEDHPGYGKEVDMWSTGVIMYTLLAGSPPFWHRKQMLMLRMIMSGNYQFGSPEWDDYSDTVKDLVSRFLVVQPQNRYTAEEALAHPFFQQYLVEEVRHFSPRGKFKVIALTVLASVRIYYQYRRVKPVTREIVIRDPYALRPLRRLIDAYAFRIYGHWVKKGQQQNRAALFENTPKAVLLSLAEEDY

[5] = biological target: Phosphorylase b kinase gamma catalytic chain, skeletal muscle/heart isoform (Homo sapiens) (UniProt Q16816); conditions: at 1 µM
[6] = biological target: T1, Phosphorylase b kinase gamma catalytic chain, liver/testis isoform (Homo sapiens) (UniProt P15735); conditions: at 0.1 µM
T1 sequence (whole entry): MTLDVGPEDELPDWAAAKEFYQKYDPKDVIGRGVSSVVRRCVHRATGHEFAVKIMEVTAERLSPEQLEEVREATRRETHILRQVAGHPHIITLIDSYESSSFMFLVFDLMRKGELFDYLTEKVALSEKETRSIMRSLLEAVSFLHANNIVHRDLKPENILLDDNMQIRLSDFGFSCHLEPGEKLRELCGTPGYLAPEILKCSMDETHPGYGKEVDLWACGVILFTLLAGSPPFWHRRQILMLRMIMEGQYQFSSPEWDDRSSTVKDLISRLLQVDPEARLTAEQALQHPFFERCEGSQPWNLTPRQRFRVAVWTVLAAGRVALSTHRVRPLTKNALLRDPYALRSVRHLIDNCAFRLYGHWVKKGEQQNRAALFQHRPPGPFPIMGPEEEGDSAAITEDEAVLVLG

[7] = biological target: T1, Phosphorylase b kinase gamma catalytic chain, liver/testis isoform (Homo sapiens); conditions: at 1 µM
[8] = biological target: Serine/threonine-protein kinase pim-1 (Homo sapiens) (UniProt P11309); conditions: at 0.1 µM
Sequence of Serine/threonine-protein kinase pim-1 (Homo sapiens) (P11309 whole entry, looked up): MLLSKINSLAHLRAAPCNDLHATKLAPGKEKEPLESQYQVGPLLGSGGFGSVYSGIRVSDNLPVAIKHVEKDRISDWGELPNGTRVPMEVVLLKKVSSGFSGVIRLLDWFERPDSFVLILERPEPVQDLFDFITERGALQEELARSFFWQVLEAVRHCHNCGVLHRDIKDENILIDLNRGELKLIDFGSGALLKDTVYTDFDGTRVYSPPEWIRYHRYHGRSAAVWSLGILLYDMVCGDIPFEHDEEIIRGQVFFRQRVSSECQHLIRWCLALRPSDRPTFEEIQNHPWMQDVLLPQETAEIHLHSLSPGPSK

[9] = biological target: Serine/threonine-protein kinase pim-1 (Homo sapiens) (UniProt P11309); conditions: at 1 µM
[10] = biological target: Serine/threonine-protein kinase pim-2 (Homo sapiens) (UniProt Q9P1W9); conditions: at 0.1 µM
Sequence of Serine/threonine-protein kinase pim-2 (Homo sapiens) (Q9P1W9 whole entry, looked up): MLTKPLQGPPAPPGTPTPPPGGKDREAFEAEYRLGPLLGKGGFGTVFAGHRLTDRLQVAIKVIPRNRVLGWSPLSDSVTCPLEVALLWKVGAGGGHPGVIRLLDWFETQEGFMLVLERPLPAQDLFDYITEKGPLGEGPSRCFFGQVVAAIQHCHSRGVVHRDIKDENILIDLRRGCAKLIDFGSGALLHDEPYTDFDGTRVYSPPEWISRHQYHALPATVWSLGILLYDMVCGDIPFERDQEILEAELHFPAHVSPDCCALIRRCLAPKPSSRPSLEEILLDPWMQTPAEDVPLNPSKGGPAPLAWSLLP

[11] = biological target: Serine/threonine-protein kinase pim-2 (Homo sapiens) (UniProt Q9P1W9); conditions: at 1 µM
[12] = biological target: Serine/threonine-protein kinase pim-3 (Homo sapiens) (UniProt Q86V86); conditions: at 0.1 µM
[13] = biological target: Serine/threonine-protein kinase pim-3 (Homo sapiens) (UniProt Q86V86); conditions: at 1 µM
[14] = biological target: T2, MAP kinase-activated protein kinase 5 (Homo sapiens) (UniProt Q8IW41); conditions: at 0.1 µM
T2 sequence (whole entry): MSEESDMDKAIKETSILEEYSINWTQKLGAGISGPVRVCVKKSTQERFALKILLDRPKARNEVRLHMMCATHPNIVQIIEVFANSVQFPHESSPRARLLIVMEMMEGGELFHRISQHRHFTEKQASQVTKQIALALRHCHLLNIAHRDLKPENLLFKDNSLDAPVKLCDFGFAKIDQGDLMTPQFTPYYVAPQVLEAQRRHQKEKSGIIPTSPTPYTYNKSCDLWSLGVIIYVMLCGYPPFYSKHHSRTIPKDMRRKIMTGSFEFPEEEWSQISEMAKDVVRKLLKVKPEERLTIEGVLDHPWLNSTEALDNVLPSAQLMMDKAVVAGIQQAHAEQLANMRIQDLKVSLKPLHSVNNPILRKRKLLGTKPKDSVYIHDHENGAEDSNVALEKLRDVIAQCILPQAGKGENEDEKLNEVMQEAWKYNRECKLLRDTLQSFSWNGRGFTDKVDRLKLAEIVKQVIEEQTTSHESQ

[15] = biological target: T2, MAP kinase-activated protein kinase 5 (Homo sapiens); conditions: at 1 µM
[16] = biological target: Serine/threonine-protein kinase SIK1 (Homo sapiens) (UniProt P57059); conditions: at 0.1 µM
Sequence of Serine/threonine-protein kinase SIK1 (Homo sapiens) (P57059 whole entry): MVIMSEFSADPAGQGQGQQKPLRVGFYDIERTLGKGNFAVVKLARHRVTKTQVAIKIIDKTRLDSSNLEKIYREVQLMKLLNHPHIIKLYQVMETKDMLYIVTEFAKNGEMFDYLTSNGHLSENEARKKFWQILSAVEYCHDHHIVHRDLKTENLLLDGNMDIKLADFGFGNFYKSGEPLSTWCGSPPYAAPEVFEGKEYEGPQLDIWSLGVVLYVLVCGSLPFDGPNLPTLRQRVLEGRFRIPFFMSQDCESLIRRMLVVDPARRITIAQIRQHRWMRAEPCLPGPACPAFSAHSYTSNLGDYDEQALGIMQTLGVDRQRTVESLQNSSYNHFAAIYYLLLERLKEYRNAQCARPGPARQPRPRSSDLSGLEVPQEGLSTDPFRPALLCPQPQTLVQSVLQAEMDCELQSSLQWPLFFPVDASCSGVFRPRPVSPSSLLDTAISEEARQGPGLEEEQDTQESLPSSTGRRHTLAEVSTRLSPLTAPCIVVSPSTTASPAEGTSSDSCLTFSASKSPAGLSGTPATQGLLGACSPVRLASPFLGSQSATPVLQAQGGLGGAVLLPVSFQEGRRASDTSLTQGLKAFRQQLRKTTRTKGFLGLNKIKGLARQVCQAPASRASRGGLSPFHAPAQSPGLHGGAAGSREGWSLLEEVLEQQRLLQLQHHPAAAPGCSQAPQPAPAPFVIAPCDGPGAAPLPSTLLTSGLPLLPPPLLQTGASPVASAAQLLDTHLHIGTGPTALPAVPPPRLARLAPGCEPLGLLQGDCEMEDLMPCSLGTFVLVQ

[17] = biological target: Serine/threonine-protein kinase SIK1 (Homo sapiens) (UniProt P57059); conditions: at 1 µM
[18] = biological target: Serine/threonine-protein kinase SIK2 (Homo sapiens) (UniProt Q9H0K1); conditions: at 0.1 µM
Sequence of Serine/threonine-protein kinase SIK2 (Homo sapiens) (Q9H0K1 whole entry, looked up): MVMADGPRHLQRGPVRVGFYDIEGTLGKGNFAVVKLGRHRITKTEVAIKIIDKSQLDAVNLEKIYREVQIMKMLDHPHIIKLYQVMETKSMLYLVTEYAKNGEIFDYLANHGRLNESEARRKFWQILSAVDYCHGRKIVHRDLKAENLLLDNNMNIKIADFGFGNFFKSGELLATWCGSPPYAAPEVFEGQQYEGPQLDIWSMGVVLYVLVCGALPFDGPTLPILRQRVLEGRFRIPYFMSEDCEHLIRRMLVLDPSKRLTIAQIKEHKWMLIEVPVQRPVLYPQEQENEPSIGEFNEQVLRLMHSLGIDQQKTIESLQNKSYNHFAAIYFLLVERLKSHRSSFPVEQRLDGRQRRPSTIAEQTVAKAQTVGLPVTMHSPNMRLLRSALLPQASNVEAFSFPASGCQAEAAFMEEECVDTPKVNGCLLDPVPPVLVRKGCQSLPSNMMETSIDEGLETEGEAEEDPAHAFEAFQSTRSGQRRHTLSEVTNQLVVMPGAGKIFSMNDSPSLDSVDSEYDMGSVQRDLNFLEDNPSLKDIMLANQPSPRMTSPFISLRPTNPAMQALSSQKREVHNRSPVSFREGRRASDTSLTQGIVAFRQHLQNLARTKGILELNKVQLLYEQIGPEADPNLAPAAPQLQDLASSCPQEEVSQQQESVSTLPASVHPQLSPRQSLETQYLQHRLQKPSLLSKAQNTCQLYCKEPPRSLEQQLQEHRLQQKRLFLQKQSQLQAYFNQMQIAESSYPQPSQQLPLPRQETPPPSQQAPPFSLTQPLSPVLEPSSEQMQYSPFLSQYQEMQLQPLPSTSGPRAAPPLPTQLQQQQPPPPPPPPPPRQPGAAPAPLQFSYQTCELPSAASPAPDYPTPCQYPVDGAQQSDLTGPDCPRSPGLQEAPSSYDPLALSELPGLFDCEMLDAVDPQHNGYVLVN

[19] = biological target: Serine/threonine-protein kinase SIK2 (Homo sapiens) (UniProt Q9H0K1); conditions: at 1 µM
[20] = biological target: T3, Serine/threonine-protein kinase TBK1 (Homo sapiens) (UniProt Q9UHD2); conditions: at 0.1 µM;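 further: values are the mean TBK1 inhibition, taken from the GSK PKIS screening data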
T3 sequence (whole entry): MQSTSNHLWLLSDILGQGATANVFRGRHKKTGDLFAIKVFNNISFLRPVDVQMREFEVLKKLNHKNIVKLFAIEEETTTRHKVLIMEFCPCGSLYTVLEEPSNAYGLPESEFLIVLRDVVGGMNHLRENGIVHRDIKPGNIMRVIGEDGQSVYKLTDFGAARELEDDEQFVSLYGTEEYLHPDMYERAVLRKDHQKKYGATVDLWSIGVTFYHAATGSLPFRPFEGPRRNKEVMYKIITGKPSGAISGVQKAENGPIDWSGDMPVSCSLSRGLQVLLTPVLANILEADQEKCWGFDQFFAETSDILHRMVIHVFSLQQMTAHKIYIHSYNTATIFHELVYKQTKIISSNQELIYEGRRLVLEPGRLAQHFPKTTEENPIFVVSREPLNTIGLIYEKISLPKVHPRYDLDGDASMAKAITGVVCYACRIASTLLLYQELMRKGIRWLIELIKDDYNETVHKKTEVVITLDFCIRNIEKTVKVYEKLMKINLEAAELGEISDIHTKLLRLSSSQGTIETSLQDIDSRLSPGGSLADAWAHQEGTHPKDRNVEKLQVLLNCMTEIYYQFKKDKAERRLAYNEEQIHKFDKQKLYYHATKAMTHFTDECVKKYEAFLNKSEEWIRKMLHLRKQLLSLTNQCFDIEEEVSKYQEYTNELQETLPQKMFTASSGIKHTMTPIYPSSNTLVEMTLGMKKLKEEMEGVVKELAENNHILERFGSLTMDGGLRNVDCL

Sequence of Serine/threonine-protein kinase MARK2 (Homo sapiens) (Q7KZI7 whole entry, the tested form may be a part): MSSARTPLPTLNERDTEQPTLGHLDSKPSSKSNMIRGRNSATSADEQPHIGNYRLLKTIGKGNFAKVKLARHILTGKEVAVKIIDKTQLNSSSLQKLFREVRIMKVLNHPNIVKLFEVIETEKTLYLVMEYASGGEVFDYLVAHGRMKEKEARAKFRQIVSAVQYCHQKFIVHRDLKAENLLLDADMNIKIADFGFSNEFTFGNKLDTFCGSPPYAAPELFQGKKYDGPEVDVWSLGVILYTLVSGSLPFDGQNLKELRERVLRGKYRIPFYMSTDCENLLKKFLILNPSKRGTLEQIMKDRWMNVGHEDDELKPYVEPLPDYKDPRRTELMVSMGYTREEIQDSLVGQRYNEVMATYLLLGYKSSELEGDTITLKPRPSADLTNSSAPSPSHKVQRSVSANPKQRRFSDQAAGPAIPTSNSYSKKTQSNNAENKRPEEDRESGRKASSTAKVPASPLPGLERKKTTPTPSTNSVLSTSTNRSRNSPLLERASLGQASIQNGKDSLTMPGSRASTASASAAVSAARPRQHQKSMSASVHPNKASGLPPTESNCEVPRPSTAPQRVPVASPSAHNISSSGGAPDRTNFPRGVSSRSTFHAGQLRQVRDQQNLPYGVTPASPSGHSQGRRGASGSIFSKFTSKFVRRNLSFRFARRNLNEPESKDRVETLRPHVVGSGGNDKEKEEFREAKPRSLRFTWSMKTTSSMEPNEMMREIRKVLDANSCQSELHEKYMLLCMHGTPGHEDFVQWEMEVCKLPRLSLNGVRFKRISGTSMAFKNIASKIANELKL
Sequence of PAS domain-containing serine/threonine-protein kinase (Homo sapiens) (Q96RG2 whole entry, the tested form may be a part, canonical isoform): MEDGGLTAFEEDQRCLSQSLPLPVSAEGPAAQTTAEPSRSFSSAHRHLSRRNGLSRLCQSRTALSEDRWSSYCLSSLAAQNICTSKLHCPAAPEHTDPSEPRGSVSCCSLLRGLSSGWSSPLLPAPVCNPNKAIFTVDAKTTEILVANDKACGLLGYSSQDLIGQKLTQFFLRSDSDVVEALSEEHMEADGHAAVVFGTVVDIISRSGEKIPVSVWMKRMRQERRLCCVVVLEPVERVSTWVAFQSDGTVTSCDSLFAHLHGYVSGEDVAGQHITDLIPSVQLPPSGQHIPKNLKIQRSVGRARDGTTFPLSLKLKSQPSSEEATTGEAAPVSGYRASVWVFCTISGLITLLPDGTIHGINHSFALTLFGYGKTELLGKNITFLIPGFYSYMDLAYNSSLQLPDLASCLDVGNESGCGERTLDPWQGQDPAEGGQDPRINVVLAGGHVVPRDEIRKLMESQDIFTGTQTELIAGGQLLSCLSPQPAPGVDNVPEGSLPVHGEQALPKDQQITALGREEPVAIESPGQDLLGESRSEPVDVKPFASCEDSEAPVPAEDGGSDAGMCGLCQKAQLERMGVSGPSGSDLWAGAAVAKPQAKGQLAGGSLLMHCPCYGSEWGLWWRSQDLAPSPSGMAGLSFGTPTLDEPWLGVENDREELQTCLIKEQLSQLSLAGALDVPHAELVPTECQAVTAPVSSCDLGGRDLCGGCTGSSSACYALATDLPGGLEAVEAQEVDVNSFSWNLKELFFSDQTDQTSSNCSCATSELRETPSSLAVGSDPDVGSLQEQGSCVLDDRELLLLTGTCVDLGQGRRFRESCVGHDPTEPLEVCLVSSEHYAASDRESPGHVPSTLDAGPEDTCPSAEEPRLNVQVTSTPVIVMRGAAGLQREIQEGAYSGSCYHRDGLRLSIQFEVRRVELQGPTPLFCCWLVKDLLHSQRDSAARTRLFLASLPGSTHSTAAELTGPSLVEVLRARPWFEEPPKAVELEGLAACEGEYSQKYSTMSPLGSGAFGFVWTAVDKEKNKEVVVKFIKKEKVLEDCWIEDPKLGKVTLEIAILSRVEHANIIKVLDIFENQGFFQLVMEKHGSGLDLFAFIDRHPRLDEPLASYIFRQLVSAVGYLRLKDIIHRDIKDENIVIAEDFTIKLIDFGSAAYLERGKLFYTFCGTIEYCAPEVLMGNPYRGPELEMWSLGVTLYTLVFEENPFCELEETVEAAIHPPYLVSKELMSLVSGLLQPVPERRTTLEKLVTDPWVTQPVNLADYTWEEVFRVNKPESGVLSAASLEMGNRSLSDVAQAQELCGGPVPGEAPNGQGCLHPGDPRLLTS

Structure (SMILES)	inhibition [1]	inhibition [2]	inhibition [3]	inhibition [4]	inhibition [5]	inhibition [6]	inhibition [7]	inhibition [8]	inhibition [9]	inhibition [10]	inhibition [11]	inhibition [12]	inhibition [13]	inhibition [14]	inhibition [15]	inhibition [16]	inhibition [17]	inhibition [18]	inhibition [19]	inhibition [20]
CCn1c(-c2nonc2N)nc2cncc(C(=O)N3CCNCC3)c21	2.03%	-1.71%	-0.89%	3.09%	4.51%	8.34%	7.28%	0.31%	2.05%	-0.98%	-0.88%	0.06%	2.39%	2.77%	2.41%	4.86%	14.2%	6%	6.58%	6.79%
CS(=O)(=O)CCNCc1nc(-c2ccc3ncnc(Nc4ccc(F)c(Cl)c4)c3c2)cs1	0.61%	1%	0.68%	1.09%	4.69%	3.04%	3.64%	1.43%	9.19%	-0.24%	-0.01%	0.66%	6.45%	0.35%	1.43%	8.44%	8.78%	3.22%	2.57%	1.85%
CNC(=O)c1cncc(/C=C/c2c(Cl)cccc2Cl)c1	2.64%	-1.52%	-0.36%	0.96%	8.72%	4.13%	4.55%	-0.49%	1.79%	-3.71%	-0.92%	1.26%	7.42%	1.11%	1.46%	11.9%	50.9%	2.71%	17.3%	2.82%
CC(C)=Cc1cccc2c1/C(=N/Nc1ccc(S(N)(=O)=O)cc1)C(=O)N2	14.2%	0.93%	1.77%	0.64%	26.6%	1.74%	8.45%	1.05%	1.77%	0.72%	0.68%	1.74%	3.98%	0.48%	2.48%	3.24%	11.2%	4.69%	15.5%	3.78%
c1cnn2ncc(-c3ccnc(Nc4ccc5c(c4)OCCO5)n3)c2c1	14.3%	-0.33%	0.82%	5.46%	27.6%	7.04%	17.1%	0.98%	7.95%	0.25%	4.39%	0.84%	16.2%	1.78%	2.58%	9.87%	20.4%	11.1%	17.7%	3.41%
O=C1NC(=O)C(c2ccc(Cl)cc2)=C1Nc1ccc(Cl)c(C(=O)O)c1	2.17%	-0.66%	-1.05%	-1.07%	1.44%	-3.95%	-5.8%	-0.65%	-0.5%	1.05%	0.1%	0.19%	-0.33%	-0.91%	-0.59%	-6.41%	-4.82%	-6%	-3.21%	-0.72%
O=C(Nc1n[nH]c2nc(-c3ccco3)c(Br)cc12)C1CC1	2.09%	0.09%	-1.87%	1.65%	2.36%	4.24%	1.34%	-0.5%	0.54%	-0.2%	0.42%	-1.42%	-2.95%	0.87%	0.07%	2.49%	5.66%	3.56%	5%	6.52%
Fc1cccc(COc2ccc(Nc3ncnc4sc(-c5cccs5)cc34)cc2Cl)c1	4.63%	0.96%	-0.11%	2.66%	6.77%	-1.25%	-2.01%	0.38%	1.29%	0.52%	1.54%	0.47%	1.27%	0.51%	0.8%	0.72%	7.28%	2.25%	-2.41%	0.83%
CS(=O)(=O)Nc1ccc(N/C=C2\C(=O)Nc3ccccc32)cc1	15.6%	0.59%	0.59%	4.32%	31.5%	-3.81%	5.2%	0.18%	0.04%	-0.01%	0.67%	0.5%	2.02%	-0.78%	-0.07%		2.58%	4.05%	-6.11%	0.52%
COc1ccccc1Nc1ncc(-c2ccccc2)o1	3.48%	-0.06%	1.05%	8.92%	13.1%	5.65%	5.8%	0.63%	1.55%	0.78%	0.53%	0.22%	0.86%	2.09%	1.9%	-1.04%	14.1%	1.94%	5.2%	1.18%
CC1=C(C(=O)Nc2ccc3[nH]ncc3c2)C(c2ccc(F)cc2)NC(=O)N1 (stereo not drawn)	3.63%	-0.71%	-0.21%	4.98%	4.43%	0.63%	2.08%	0.13%	-0.04%	-0.16%	-0.13%	0.21%	-0.69%	2.17%	0.76%	0.84%	3.8%	3.04%	1.13%	2.82%
N#Cc1c(NC(=O)c2cccc3ccccc23)sc2c1CCCC2	1.22%	-0.47%	-1.11%	8.32%	5.08%	2.74%	1.46%	0.51%	0.27%	-0.34%	-0.27%	-0.51%	-1.85%	0.72%	0.28%	7.26%	9.67%	2.47%	12.4%	0.12%
CN(C)c1cc2c(Nc3ccc4nc(Cc5ccccc5)[nH]c4c3)ncnc2cn1	1.13%	0.02%	-2.17%	7.34%	13.4%	5.65%	5.19%	1.36%	3.18%	-0.82%	0.97%		2.51%	1.83%	2.12%	5.71%	10.2%	8.08%	7.99%	2.69%
